LGR2 inh = blocks bursicon-induced cAMP signaling via Drosophila LGR2 | inhibition, % at 9.99 µM | AID 720647 | 0.35% of 380,000 active | HEK293 LGR2, CRE-luciferase, bursicon-stimulated, 4 h;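 active means drop in luminescence signal, shown as inhibition above about 50% in the replicate tests, limit read from the data, passing the limit was not always enough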;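 further: agonist challenge used bursicon conditioned medium at about half maximal strength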
NCOA2 inhibitor = human SRC2 (NCOA2) inhibition; HEK293 GAL4-SRC2 luciferase reporter, luminescence; inhibition, % at 9 µM; 0.17% of 370,000 active; AID 651957;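 active means inhibition above the mean inhibition of all tested compounds plus 3 SD, set per campaign, cut at about 52% in these data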;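 further: 0% = DMSO treated cells and 100% = cells given Gossypol at 36 µM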
NCOA3 inh = human NCOA3 inhibition; Q9Y6Q9; HEK293 GAL4-SRC3 luciferase reporter, luminescence; inhibition, % at 3.6 µM; 0.17% of 360,000 active;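 active means inhibition above a per-campaign cutoff, the mean of all compounds plus 3 SD, cut at about 60% in these data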;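 further: 0% = DMSO-treated cells and 100% = gossypol-treated cells at 36 µM; higher means less SRC3-driven luciferase light from the GAL4 reporter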
NR5A2 inv ag = NR5A2 inverse agonism in reporter assay; 0.13% of 360,000 active; HEK293T StAR-luciferase reporter, LRH-1 transfected, 24 h; inhibition, % at 3.6 µM; O00482;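 active means inhibition above the mean inhibition of all tested compounds plus 3 SD, cut at about 73% in these data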;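 further: 0% = DMSO wells and 100% = reporter-only cells lacking LRH-1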
Target sequence (O00482 whole entry, looked up): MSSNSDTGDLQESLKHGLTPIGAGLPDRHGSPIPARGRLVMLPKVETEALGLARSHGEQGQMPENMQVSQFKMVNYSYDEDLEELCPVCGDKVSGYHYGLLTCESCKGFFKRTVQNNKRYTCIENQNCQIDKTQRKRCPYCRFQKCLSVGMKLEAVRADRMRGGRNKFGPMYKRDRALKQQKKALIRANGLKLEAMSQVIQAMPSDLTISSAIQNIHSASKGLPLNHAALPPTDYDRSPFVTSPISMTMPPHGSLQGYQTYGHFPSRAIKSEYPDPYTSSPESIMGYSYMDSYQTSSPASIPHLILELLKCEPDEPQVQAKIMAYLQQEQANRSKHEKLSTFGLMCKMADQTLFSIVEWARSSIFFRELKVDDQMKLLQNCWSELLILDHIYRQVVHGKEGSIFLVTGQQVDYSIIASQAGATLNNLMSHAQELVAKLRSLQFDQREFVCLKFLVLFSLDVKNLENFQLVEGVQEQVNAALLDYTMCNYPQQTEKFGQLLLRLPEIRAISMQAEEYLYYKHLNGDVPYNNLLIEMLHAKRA
NCOA1 inh = inhibits human SRC1 coactivator. HEK293 GAL4-SRC1 luciferase reporter, luminescence. 0.12% of 360,000 active. inhibition, % at 3.6 µM. AID 588354. Q15788;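 active means inhibition above the campaign mean plus 3 SD, with each screening campaign given its own cutoff, cut at about 60% in these data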;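 further: 0% = DMSO treated cells and 100% = gossypol at 36 µM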
The depositor's hits bear a star; / = no result given; ! = not active in a repeat. Only some compounds are listed: those with a hit (about 0.48% of all), similar ones and a draw of the others.

SMILES | LGR2 inh | NCOA2 inhibitor | NCOA3 inh | NR5A2 inv ag | NCOA1 inh
CC(C)N=C(NS(=O)(=O)c1ccccc1)C(Cl)(Cl)Cl | 62.0* | 34.7 | 22.4 | 4.8 | -4.7
Nc1ncnc2c1ncn2C1O[C@H](CO)[C@@H](O)[C@@H]1O (some centres undefined) | -3.6 | -7.3 | -4.7 | 2.9 | -5.4
O=C(Nc1ccncc1)C1COc2ccccc2O1 (centres undefined) | / | -10.6 | -13.0 | -13.6 | -15.3
COc1cc(SC)ccc1C(=O)Nc1ccc(Cl)cn1 | 99.7* | -44.6 | 2.1 | -72.5 | -8.0
Cc1cc(C(=O)COC(=O)C2=COCCO2)c(C)n1-c1ccccc1 | 91.0* | 39.4 | 52.3 | 54.5 | 53.5
CCCn1c(C)cc(C(=O)COC(=O)c2ccc[nH]c2=O)c1C | 55.7* | -1.5 | 11.0 | -56.0 | -10.5
O=C(N/N=C/c1ccncc1)c1ccccn1 | -11.8 | -56.2 | -50.6 | -104.9 | -114.2
COc1ccc(CN(C)C[C@@H]2Oc3ccc(NC(=O)Cc4ccccc4)cc3CC(=O)N([C@@H](C)CO)C[C@H]2C)cc1 | -15.0 | / | / | / | /
OCC1OC(n2cnc3c(NCc4ccco4)ncnc32)C(O)C1O (centres undefined) | -4.1 | -11.2 | 63.1* | 56.8 | 51.1
Cc1cc(C)n2c(Nc3ccc4c(c3)OCCO4)c(-c3ccc(C)o3)nc2n1 | 11.0 | -44.1 | -81.3 | -61.5 | -59.7
O=C(C[C@@H]1C[C@@H]2c3cc(NC(=O)c4ccc5c(c4)OCO5)ccc3O[C@@H]2[C@H](CO)O1)NCc1cccc(F)c1 | -23.2 | / | / | / | /
COc1ccc(-n2c(C)c(C(C)=O)c3cc(O)ccc32)cc1 | / | 48.0 | 58.5 | 7.8 | 67.9*
COc1cc(NC(=O)CN2C(=O)CN(C)C2=O)c(C)cc1[N+](=O)[O-] | -16.3 | -31.7 | 5.9 | 24.2 | -5.8
O=C(COC(=O)c1cccs1)c1ccc2c(c1)OCCO2 | 81.6* | -42.6 | -43.2 | -45.4 | -26.8
CCCC(=O)Nc1ccc2c(c1)C(=O)N(C)C[C@H](OC)[C@H](C)CN(C(=O)CC)[C@@H](C)CO2 | 6.4 | / | / | / | /
CCn1c(C)cc(C(=O)COC(=O)c2ccccc2[N+](=O)[O-])c1C | / | / | 93.0* | 95.2* | 93.2*
Cc1ccnc(NC(=O)CCC(=O)c2cccs2)c1 | 88.8* | 12.0 | -58.9 | -50.6 | -67.7
Cc1cc(C(=O)CN2C(=O)c3ccccc3S2(=O)=O)c(C)n1C(C)C | 75.8* | 57.6* | 39.9 | 38.5 | 46.7
CCOc1ccc(-c2cc(CCCC(=O)NCCCOC)no2)cc1 | / | 69.2* | 4.1 | 14.6 | 3.1
COc1ccc(Cl)cc1C(=O)Nc1nc2ccccc2[nH]1 | 79.4* | 54.3* | -24.9 | -16.6 | -27.8
CC(C)c1ccc(/C=N/NC(=O)c2ccccn2)cc1 | 75.1* | -34.0 | -55.9 | -115.9 | -101.9
C[N+]1=C(/C=C/Nc2ccccc2Cl)C(C)(C)c2ccccc21 | 6.7 | 18.6 | 2.3 | -8.1 | -12.4
CCCC(=O)N1CCCC(c2cc(C(=O)Nc3ccccc3)no2)C1 (centres undefined) | 82.4* | 22.1 | 30.3 | 28.7 | 28.1
C[C@@H]1CN([C@@H](C)CO)C(=O)c2cc(-c3cccnc3)cnc2O[C@@H]1CN(C)Cc1ccccc1 | 13.5 | / | / | / | /
O=C(Nc1ccc(F)cc1)c1ccccc1F | -25.9 | -58.9 | -72.5 | -70.1 | -57.6
SMILES | LGR2 inh | NCOA2 inhibitor | NCOA3 inh | NR5A2 inv ag | NCOA1 inh
Cc1cc(C(=O)Nc2cccc3c2O[C@@H](CN(C)S(=O)(=O)c2cn(C)cn2)[C@H](C)CN([C@@H](C)CO)C3=O)n(C)n1 | 8.7 | / | / | / | /
COc1ccc2c3c([nH]c2c1)[C@@H](CO)N(C(=O)c1ccccc1)CC31CN(C(=O)Nc2cccc(F)c2)C1 | -9.1 | / | / | / | /
Cc1ccnc(Nc2nc3ccccc3o2)n1 | 54.2* | -25.1 | -86.4 | -76.3 | -119.4
O=C(COC(=O)c1cccs1)c1ccc2ccccc2c1 | / | -15.5 | -25.4 | -11.6 | -92.8
COc1cc(CNCCCN2CCOCC2)cc(Br)c1OCc1ccc(Cl)cc1 | 98.8* | 13.3 | 13.8 | 18.6 | 7.2
C=CCn1c(C)cc(C(=O)CN2C(=O)c3ccccc3S2(=O)=O)c1C | / | / | 88.0* | 88.2* | 87.4*
CCCNC(=O)N[C@H]1CC[C@@H](CC(=O)N2CCN(C)CC2)O[C@H]1CO | 5.3 | / | / | / | /
CN(Cc1cnc2nc(N)nc(N)c2n1)c1ccc(C(=O)NC(CCC(=O)O)C(=O)O)c2ccccc12 (centres undefined) | 11.7 | 15.1 | 64.1* | 46.0 | 72.7*
CCSc1ccc(-c2ccc(C)cc2)nn1 | -19.2 | -55.8 | -91.6 | -164.4 | -125.9
COc1ccc2c3c(n(C)c2c1)[C@H](CO)N(C(=O)c1cccnc1)CC31CN(C)C1 | -7.2 | / | / | / | /
O=c1[nH]c(CSc2ccccn2)nc2c1oc1ccccc12 | 80.0* | -12.4 | -60.8 | -113.8 | -134.2
C=CCn1c(C)cc(C(=O)COC(=O)c2ccc(N)c([N+](=O)[O-])c2)c1C | -137.3 | -39.3 | -70.1 | -139.4 | -102.3
CN(C)c1ccc(/C=C2\SC(=O)N(CCc3nnc(N)s3)C2=O)cc1 | 89.2* | 49.2 | -59.3 | -63.4 | -47.6
C[n+]1cc2c3c(ccc2c2ccc4cc5c(cc4c21)OCO5)OCO3 | 100.5* | 87.3* | / | / | /
CCCN(CCC)c1ncnc2nc[nH]c12 | 25.2 | 36.6 | 65.3* | 27.1 | 59.0
CCNC(=S)Nc1ccc2cn[nH]c2c1 | -3.3 | -7.8 | 3.5 | 19.2 | 4.3
CC(C)(C)c1ccc(/C=N/Nc2cccc(C(=O)O)c2)cc1 | 40.4 | -61.9 | -169.9 | -325.2 | -168.5
CCOC(=O)N(O)c1ccc(C=Cc2ccccc2)cc1 | 67.0* | -16.4 | -41.1 | -53.4 | -42.3
COc1ccc(OCC(=O)Nc2nccs2)cc1 | 66.1* | -66.9 | -65.0 | -88.8 | -46.4
Cc1csc(SCC(=O)c2cc(C)n(Cc3cccs3)c2C)n1 | / | 36.2 | 42.8 | 27.8 | 28.9
COc1cccc(/C=C/C(=O)OCC(=O)N2CCCC2)c1OC | -41.4 | 3.6 | 86.0* | -16.4 | -22.3
CCCNC(=O)N1CC2(C1)CN(C(=O)COC)[C@H](CO)c1[nH]c3cc(OC)ccc3c12 | -0.5 | / | / | / | /
O=C(Nc1ccc(OCc2ccccc2Cl)cc1)c1cccnc1 | -6.7 | 67.3* | 21.1 | 16.3 | 24.4
Cc1cc(C(=O)COC(=O)c2ccc3c(c2)OCO3)c(C)n1Cc1cccs1 | / | 5.5 | -39.6 | -33.5 | -55.5
O=S(=O)(Oc1ccccc1)c1ccc(Cl)c(Cl)c1 | -18.9 | -20.8 | -23.9 | -5.0 | -0.7

Source: PubChem BioAssay
